# Data reported in PubChem BioAssay.
# Calls of active or inactive are those of the source. Unless noted, no rule for the calls is given here.
# Assays:
# [1] = resazurin metabolic signal in HepG2 cells – cell-based, resazurin fluorescence, 24 h, PK04 Diversity Set, profiling panel (AID 1172); settings: HepG2 viability, higher = more signal
# [2] = budding yeast growth changes without added modifier – OD600, strain BY4716, 24 h, basal condition, primary screen (AID 1173); settings: S. cerevisiae BY4716 growth, OD600, 24 h; higher = more signal, called active from +8 up or from −8 down
# [3] = viability profiling in MM1S myeloma cells – cell-based, resazurin fluorescence, basal, 24 h, PK04 Diversity Set, profiling panel (AID 1174); settings: higher = more signal, called active from +8 up or from −8 down;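 also: MM1S multiple myeloma cell line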
# [4] = molecular target: Dihydroorotate dehydrogenase (quinone), mitochondrial (Plasmodium falciparum (isolate 3D7)) (UniProt Q08210); experiment: inhibition of P. falciparum DHODH – biochemical, C-terminal His tag, absorbance 600 nm, primary screen (AID 1175); settings: PfDHODH enzyme, DCIP absorbance 600 nm; higher = more signal, called active from +8 up or from −8 down;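 also: recombinant parasite enzyme with a five histidine tag at its C terminus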
# Dihydroorotate dehydrogenase (quinone), mitochondrial (Plasmodium falciparum (isolate 3D7)), sequence (Q08210 whole entry, looked up): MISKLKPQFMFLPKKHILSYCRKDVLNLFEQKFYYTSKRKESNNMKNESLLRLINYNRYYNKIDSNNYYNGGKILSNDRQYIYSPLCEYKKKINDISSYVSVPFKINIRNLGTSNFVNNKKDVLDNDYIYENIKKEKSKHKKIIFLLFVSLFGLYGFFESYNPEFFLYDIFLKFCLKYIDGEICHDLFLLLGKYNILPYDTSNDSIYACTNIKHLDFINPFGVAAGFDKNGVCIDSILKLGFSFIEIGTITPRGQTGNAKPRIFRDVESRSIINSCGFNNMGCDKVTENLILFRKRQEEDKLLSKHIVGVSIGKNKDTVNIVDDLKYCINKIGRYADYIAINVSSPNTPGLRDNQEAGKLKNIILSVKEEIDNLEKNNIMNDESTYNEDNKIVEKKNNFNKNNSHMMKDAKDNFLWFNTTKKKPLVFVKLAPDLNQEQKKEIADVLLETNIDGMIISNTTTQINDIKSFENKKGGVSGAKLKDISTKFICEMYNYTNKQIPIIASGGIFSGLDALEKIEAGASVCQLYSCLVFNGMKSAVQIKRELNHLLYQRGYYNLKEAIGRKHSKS
# [5] = inhibition of PAO1 biofilm formation – strain PAO1, LB-PBS medium, absorbance 600 nm, primary screen (AID 1176); settings: P. aeruginosa PAO1 growth/biofilm, A600, 12 h; higher = more signal
# [6] = growth modulation of vineyard yeast isolate – strain RM11-1a, OD600, basal, 24 h, primary screen (AID 1177);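 also: cultures grown under basal conditions with no added stressor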; settings: S. cerevisiae RM11-1a growth, OD600, 24 h; higher = more signal, called active from +8 up or from −8 down
# [7] = growth of efflux-deficient E. coli DRC39 – strain DRC39, OD650, 24 h, E. coli filamentation inducers, primary screen (AID 1178);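 also: growth measured as culture turbidity by optical density at 650 nm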; settings: E. coli DRC39 acrAB, higher = more signal, called active from +8 up or from −8 down
# [8] = growth of efflux-deficient E. coli DRC39 – strain DRC39, OD650, 48 h, E. coli filamentation inducers, primary screen (AID 1179);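 also: screen aims at cell division blockers that make cells filament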; settings: E. coli DRC39 delta-acrAB growth, higher = more signal, called active from +8 up or from −8 down
# [9] = viability profiling in RPMI8226 myeloma cells – cell-based, resazurin fluorescence, basal, 24 h, PK04 Diversity Set, profiling panel (AID 1180); settings: higher = more signal;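 also: RPMI8826 multiple myeloma cell line at 5000 cells per well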
# [10] = molecular target: E3 ubiquitin-protein ligase XIAP (Homo sapiens) (UniProt P98170); experiment: small molecules binding XIAP protein – biophysical, small-molecule microarray, fluorescence 635 nm, primary screen (AID 1181); settings: higher = more signal;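 also: score merges 667 nm emission and signal to noise over triplicate slides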
# E3 ubiquitin-protein ligase XIAP (Homo sapiens), sequence (P98170 whole entry, looked up, the tested form may be a part): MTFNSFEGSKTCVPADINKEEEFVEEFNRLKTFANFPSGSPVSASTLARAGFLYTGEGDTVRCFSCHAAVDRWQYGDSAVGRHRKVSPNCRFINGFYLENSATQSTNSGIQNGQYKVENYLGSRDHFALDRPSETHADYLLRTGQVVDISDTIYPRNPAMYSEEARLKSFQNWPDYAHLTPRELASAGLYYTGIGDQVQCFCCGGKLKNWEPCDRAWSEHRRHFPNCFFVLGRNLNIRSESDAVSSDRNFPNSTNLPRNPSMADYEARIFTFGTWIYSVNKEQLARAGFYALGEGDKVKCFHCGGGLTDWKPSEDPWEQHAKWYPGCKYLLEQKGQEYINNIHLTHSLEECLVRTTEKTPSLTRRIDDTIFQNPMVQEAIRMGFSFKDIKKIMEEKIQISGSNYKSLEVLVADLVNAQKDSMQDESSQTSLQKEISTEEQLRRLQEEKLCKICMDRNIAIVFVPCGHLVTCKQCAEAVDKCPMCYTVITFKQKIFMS
# [11] = system: XIP peptide (Xip251-270) binding; experiment: XIP fragment 251-270 binding compounds – biochemical, small-molecule microarray, fluorescence 635/667 nm, 0.1 µg/mL protein, primary screen (AID 1182); settings: fluorescent protein binding, 635 nm, higher = more signal, called active from +8 up or from −8 down
# XIP peptide (Xip251-270) = experiment: compounds binding XIP fragment 251-270 – biochemical, small-molecule microarray, fluorescence 635/667 nm, 0.5 µg/mL protein, primary screen (AID 1183); settings: fluorescence 635 nm, higher = more signal
# [12] = blood-stage malaria parasite viability loss – strain 3D7, DAPI fluorescence, 100 nL, primary screen (AID 1184);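 also: parasites grown inside human red blood cells in medium with human serum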; settings: P. falciparum 3D7 growth, 3 d, higher = more signal
# [13] = molecular target: Homeobox protein Hox-A13 (Mus musculus) (UniProt Q62424); experiment: disruptors of Hoxa13 oligonucleotide interaction – biochemical, fluorescence polarization, labeled oligonucleotide, primary screen (AID 1185); settings: Hoxa13:DNA binding, 15 min, higher = more signal, called active from +8 up or from −8 down
# Homeobox protein Hox-A13 (Mus musculus), sequence (Q62424 whole entry, looked up): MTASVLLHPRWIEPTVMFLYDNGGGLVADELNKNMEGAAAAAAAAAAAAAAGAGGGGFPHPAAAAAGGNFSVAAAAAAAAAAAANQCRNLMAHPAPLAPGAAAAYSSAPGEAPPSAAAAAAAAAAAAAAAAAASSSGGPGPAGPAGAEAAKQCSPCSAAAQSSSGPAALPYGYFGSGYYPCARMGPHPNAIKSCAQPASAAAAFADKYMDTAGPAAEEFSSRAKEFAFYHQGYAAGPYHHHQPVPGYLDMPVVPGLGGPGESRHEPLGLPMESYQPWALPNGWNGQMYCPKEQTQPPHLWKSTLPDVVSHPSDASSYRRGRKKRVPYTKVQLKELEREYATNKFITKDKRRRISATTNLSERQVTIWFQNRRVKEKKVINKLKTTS
# [14] = blockers of DNA damage checkpoint Chk1 activation – imaging, HeLa, hydroxyurea, phospho-Chk1 antibody, percent positive cells, primary screen (AID 1186); settings: hydroxyurea-induced phospho-Chk1 immunofluorescence imaging, higher = more signal
# [15] = blockers of DNA damage checkpoint Chk1 activation – imaging, HeLa, hydroxyurea, phospho-Chk1 nuclear intensity, primary screen (AID 1187); settings: hydroxyurea-induced phospho-Chk1 immunofluorescence imaging, higher = more signal
SMILES,z-score [1],z-score [2],z-score [3],composite z-score [4],z-score [5],z-score [6],z-score [7],z-score [8],z-score [9],composite z-score [10],composite z-score [11],composite z-score (XIP peptide (Xip251-270)),z-score [12],z-score [13],z-score [14],z-score [15]
COC(=O)[C@H](Cc1ccccc1)N[C@H](/C=C/C1CC1)[C@@H](O)Cc1ccccc1,1,-4.55 (inactive),1.2 (inactive),1.14 (inactive),-0.708 (inactive),-1.44 (inactive),1.58 (inactive),0.398 (inactive),0.663,-0.195,-0.126 (inactive),0.34,-0.873,-5.24 (inactive),-0.748 (inactive),-0.39 (inactive)
CN1C(=O)C2C=CC(C(O)c3ccccc3)N(N3CCCCC3)C2C1=O (centres undefined),-0.894,0.429 (inactive),-0.983 (inactive),0.0669 (inactive),0.462 (inactive),-0.023 (inactive),-1.32 (inactive),-1.4 (inactive),-1.56,0.263,0.344 (inactive),0.797,-0.261,-5.01 (inactive),0.246 (inactive),-0.455 (inactive)
CCOc1cc(C(O)C2C=CC3C(=O)N(c4ccccc4)C(=O)C3N2Nc2ccc(C(C)C)cc2)ccc1O (centres undefined),-1.14,-1.16 (inactive),-0.988 (inactive),1.15 (inactive),0.779 (inactive),1.68 (inactive),-0.361 (inactive),-1.34 (inactive),-1.3,0.0891,0.429 (inactive),0.828,-0.85,-4.72 (inactive),0.415 (inactive),0.241 (inactive)
COc1ccc([Si](C)(C)[C@H]2[C@H](CCO)O[C@@]3(C(=O)N(Cc4ccccc4)c4ccc(N5CCCCC5=O)cc43)[C@@H]2C)cc1,-1.91,0.234 (inactive),-2.66 (inactive),-2.81 (inactive),1.51 (inactive),3.14 (inactive),0.663 (inactive),0.45 (inactive),-3.46,-0.0025,0.391 (inactive),0.686,-1.67,-5.2 (inactive),-1.39 (inactive),-0.713 (inactive)
C=CC[C@]1(C(N)=O)COC(c2ccc(OCCCO)cc2)=N1,1.4,0.412 (inactive),-0.801 (inactive),0.94 (inactive),-0.814 (inactive),0.75 (inactive),1.12 (inactive),1.83 (inactive),0.679,-0.095,-0.539 (inactive),-0.0487,0.668,-0.063 (inactive),-0.551 (inactive),-0.351 (inactive)
CC(C)N1CC=CC23O[C@@H]4C=CCOC(=O)[C@@H]4[C@H]2C(=O)N(CCCCCO)[C@@H]3C1=O (some centres undefined),0.413,-0.746 (inactive),1.27 (inactive),-1.85 (inactive),0.897 (inactive),-1.06 (inactive),0.319 (inactive),-0.134 (inactive),0.888,-0.216,0.334 (inactive),0.729,-0.758,-3.4 (inactive),0.0031 (inactive),-0.0755 (inactive)
CN1CCC(CCCO)=CC1c1cccs1 (centres undefined),-0.34,-0.158 (inactive),-0.838 (inactive),-0.404 (inactive),-0.377 (inactive),-0.842 (inactive),0.212 (inactive),0.0999 (inactive),-0.707,-0.319,0.912 (inactive),-1,0.896,-4.21 (inactive),1.02 (inactive),0.692 (inactive)
CCN(CC)c1ccc(N2CC=CC34O[C@@H]5C=CCOC(=O)[C@@H]5[C@H]3C(=O)N(CCCCCCO)[C@@H]4C2=O)cc1 (some centres undefined),1.35,-0.532 (inactive),1.27 (inactive),0.466 (inactive),-0.152 (inactive),-0.5 (inactive),0.918 (inactive),0.701 (inactive),1.45,0.212,1.07 (inactive),0.659,-0.897,-5.54 (inactive),0.234 (inactive),0.722 (inactive)
C=C(C)[C@@H]1CC=C(C(O)C2C=CC3C(=O)NC(=O)C3N2Nc2ccc(Cl)cc2Cl)CC1 (some centres undefined),-3.18,-5.07 (inactive),-2.94 (inactive),0.512 (inactive),0.875 (inactive),1.11 (inactive),-0.761 (inactive),-1.29 (inactive),-2.54,-0.0655,-0.245 (inactive),0.468,-0.52,-5.46 (inactive),0.463 (inactive),0.154 (inactive)
COC(=O)C(CC#Cc1ccc2c(c1)[C@]1(C(=O)N2)[C@H](c2ccccc2OCCO)N2[C@H](c3ccccc3)[C@H](c3ccccc3)OC(=O)[C@H]2[C@@H]1C(N)=O)C(=O)OC,-1.55,0.858 (inactive),-9.28 (active),-2.77 (inactive),1.18 (inactive),1.77 (inactive),-0.0371 (inactive),-0.156 (inactive),-7.42,0.0223,0.945 (inactive),0.787,-2.24,-2.21 (inactive),0.202 (inactive),0.555 (inactive)
O=C1OCCC=C[C@H]2OC34C=CCN(c5ccc(Cl)cc5)C(=O)[C@H]3N(CCCO)C(=O)[C@@H]4C12 (some centres undefined),-0.281,-0.757 (inactive),0.357 (inactive),-0.792 (inactive),0.248 (inactive),-0.163 (inactive),0.881 (inactive),0.415 (inactive),-0.658,-0.0826,-0.869 (inactive),-0.481,-1.83,-3.2 (inactive),-0.511 (inactive),-0.536 (inactive)
[N-]=[N+]=Nc1ccccc1C[C@@]1(C(=O)N2CCCCC2)N=C(c2ccc(OCCCO)cc2)O[C@@H]1c1ccccc1,1.9,-2.84 (inactive),-0.351 (inactive),0.496 (inactive),3.16 (inactive),0.076 (inactive),1.38 (inactive),0.887 (inactive),-0.0538,-0.236,-0.0034 (inactive),0.727,-2.19,-5.04 (inactive),-0.878 (inactive),-0.654 (inactive)
CCCCCCCCCCC(O)C1C=CC2C(=O)NC(=O)C2N1Nc1ccc(Cl)cc1Cl (centres undefined),-2.55,-1.08 (inactive),-1.76 (inactive),0.762 (inactive),0.201 (inactive),1.69 (inactive),-0.801 (inactive),-1.27 (inactive),-1.51,-0.102,3.34 (inactive),-0.333,-0.642,-0.739 (inactive),0.387 (inactive),0.006 (inactive)
COCCOC(=O)N1C(=O)[C@@]2(c3ccccc31)[C@H](C(=O)N1CCc3cc(OC)c(OC)cc3C1)[C@H]1C(=O)O[C@H](c3ccccc3)[C@H](c3ccccc3)N1[C@@H]2c1ccc(O)cc1,0.349,0.296 (inactive),0.173 (inactive),-0.974 (inactive),2.16 (inactive),1.13 (inactive),-0.157 (inactive),0.549 (inactive),-0.111,0.116,1.58 (inactive),0.807,-0.45,-1.34 (inactive),-0.437 (inactive),-0.469 (inactive)
O=C(O)[C@H]1C[C@H]2C(=O)N3CCC[C@H]3C(=O)N2[C@H]1c1ccc(O)cc1,0.684,-0.171 (inactive),1.1 (inactive),-0.453 (inactive),0.0778 (inactive),0.208 (inactive),0.408 (inactive),0.715 (inactive),1.07,0.125,-0.469 (inactive),-0.0016,0.351,-1.01 (inactive),0.272 (inactive),0.267 (inactive)
C#CCOc1ccc(C[C@@H](C(=O)OC)N(CC#C)[C@@H](/C=C/C2CC2)[C@H](O)Cc2ccccc2)cc1,0.288,1.03 (inactive),0.232 (inactive),0.567 (inactive),-0.271 (inactive),1.45 (inactive),-0.741 (inactive),-0.528 (inactive),0.318,0.157,-0.365 (inactive),-0.119,-1.21,-3.88 (inactive),-0.146 (inactive),-0.432 (inactive)
C[N+](C)(C)CCCC[C@@H]1NC(=O)[C@@H]2C[C@H](C(=O)NCCCCCCNC(=O)CS)[C@H](c3ccc(O)cc3)N2C1=O,-0.206,1.4 (inactive),-0.387 (inactive),-0.206 (inactive),-0.282 (inactive),0.144 (inactive),-0.253 (inactive),-0.135 (inactive),-0.437,-0.0911,0.307 (inactive),0.496,0.504,-1.32 (inactive),0.146 (inactive),0.32 (inactive)
Cc1ccc(S[C@]2(C(=O)NCC(C)C)CC(=O)N(Cc3cc(C(F)(F)F)cc(C(F)(F)F)c3)[C@@H]2c2ccc(CO)cc2)cc1,-0.0834,-0.58 (inactive),-0.656 (inactive),-0.099 (inactive),0.559 (inactive),-0.622 (inactive),-0.995 (inactive),-0.882 (inactive),-0.321,-0.142,-0.0537 (inactive),0.0501,-0.309,-2.19 (inactive),-0.0406 (inactive),-0.284 (inactive)
OCCCC1=CC(C2CC2)N(Cc2cccc(OC(F)(F)F)c2)CC1 (centres undefined),0.702,-1.85 (inactive),0.171 (inactive),-3.08 (inactive),-0.517 (inactive),0.345 (inactive),0.425 (inactive),0.327 (inactive),0.365,0.324,0.0736 (inactive),0.492,-1.76,-4.21 (inactive),-0.245 (inactive),0.143 (inactive)
